Test [1] can be described thus: antimalarial activity against Dd2 strain (AID 2302;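 active means growth inhibition above 50% at the single 2 µM test dose, taken to imply half-maximal potency below 2 µM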;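 further: 0% = DMSO untreated growth and 100% = chloroquine plus artemisinin killed control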). As to conditions: P. falciparum Dd2 in RBCs, LDH growth readout, 72 h; at 2 µM; hits give high values.
A short description of test [2]: human hepatoma cell viability loss – ATP luminescence, cytotoxicity control for P. falciparum antimalarial project, primary screen (AID 2303;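 active means inhibition above 50%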;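 further: 0% = DMSO wells and 100% = digitonin-killed cells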). The conditions noted are these: HepG2 viability, 24-48 h, at 10 µM, hits give high values.
In test [3] the target is L-lactate dehydrogenase (Plasmodium falciparum (isolate CDC / Honduras)) (UniProt Q27743). Briefly: PfLDH activity inhibition – cell lysate, 3D7 strain, counter-screen for P. falciparum growth inhibition project (AID 2304).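 Further: 0% = vehicle and 100% = reference inhibitor.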 The conditions noted are these: P. falciparum 3D7 crude extract, LDH APAD/NBT absorbance; at 2 µM; hits give high values. In general terms: Counterscreens check selectivity or assay interference.
Chain of L-lactate dehydrogenase (Plasmodium falciparum (isolate CDC / Honduras)) (Q27743 whole entry, looked up): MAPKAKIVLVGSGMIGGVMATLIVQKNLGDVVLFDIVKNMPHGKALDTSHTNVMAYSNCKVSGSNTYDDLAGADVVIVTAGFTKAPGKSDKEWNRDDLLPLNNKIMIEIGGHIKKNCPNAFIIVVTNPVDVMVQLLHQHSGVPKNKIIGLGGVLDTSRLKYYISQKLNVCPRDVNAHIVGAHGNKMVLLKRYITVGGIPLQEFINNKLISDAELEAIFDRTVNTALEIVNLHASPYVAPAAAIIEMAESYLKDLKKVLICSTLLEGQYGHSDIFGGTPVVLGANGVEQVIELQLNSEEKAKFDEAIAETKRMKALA

The nature of test [4]: inhibition of 3D7 malaria parasite growth – strain 3D7 (AID 2306).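 Further: 0% = DMSO wells and 100% = chloroquine plus artemisinin control wells.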 The conditions noted are these: P. falciparum 3D7 erythrocytic growth, LDH absorbance, 72 h; at 2 µM; hits give high values.
For test [5], the target named is Plasmodium falciparum protein kinase 6 (PK6, PF3D7_1337100) (UniProt Q8IDW1). Briefly: PfPK6 kinase inhibitors, biochemical, TCAMS library (AID 1159586). As to conditions: recombinant PfPK6, Kinase-Glo ATP depletion luminescence. A general note: In Kinase-Glo more light means more ATP remaining.
Chain of Plasmodium falciparum protein kinase 6 (PK6, PF3D7_1337100) (Q8IDW1 1-305): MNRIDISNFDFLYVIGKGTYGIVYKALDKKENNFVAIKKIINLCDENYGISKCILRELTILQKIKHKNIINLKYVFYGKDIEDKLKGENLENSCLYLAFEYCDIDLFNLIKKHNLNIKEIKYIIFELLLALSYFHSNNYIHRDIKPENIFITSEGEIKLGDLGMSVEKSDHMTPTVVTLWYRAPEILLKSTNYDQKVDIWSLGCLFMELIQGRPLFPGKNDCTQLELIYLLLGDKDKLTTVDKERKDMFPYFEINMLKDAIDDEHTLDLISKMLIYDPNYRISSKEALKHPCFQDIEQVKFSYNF
For test [6], the target named is Protein kinase 7 (PK7), Plasmodium falciparum 3D7 (PF3D7_0213400) (UniProt Q7YTF7). The test can be described thus: inhibition of Plasmodium PK7 catalytic activity – biochemical, TCAMS antimalarial set, Kinase-Glo luminescence (AID 1159587). The conditions noted are these: recombinant PfPK7, Kinase-Glo ATP depletion luminescence.
Chain of Protein kinase 7 (PK7), Plasmodium falciparum 3D7 (PF3D7_0213400) (Q7YTF7 1-343): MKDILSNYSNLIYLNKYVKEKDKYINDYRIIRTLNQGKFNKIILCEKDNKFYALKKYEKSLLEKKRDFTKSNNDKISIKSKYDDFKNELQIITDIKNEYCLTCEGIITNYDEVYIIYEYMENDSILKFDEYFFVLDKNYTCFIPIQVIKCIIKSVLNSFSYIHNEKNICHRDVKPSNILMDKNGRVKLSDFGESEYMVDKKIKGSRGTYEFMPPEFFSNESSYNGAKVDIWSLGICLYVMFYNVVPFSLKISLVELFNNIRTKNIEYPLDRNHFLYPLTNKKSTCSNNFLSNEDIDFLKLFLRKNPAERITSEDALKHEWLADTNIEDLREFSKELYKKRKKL
The target of test [7] is Calcium-dependent protein kinase 4 (Plasmodium falciparum (isolate 3D7)) (UniProt Q8IBS5). The test can be described thus: PfCDPK4 kinase inhibitors, biochemical, TCAMS library (AID 1159588; cut-off not given, nearly all actives have IC50 up to about 0.91 µM). The conditions noted are these: recombinant PfCDPK4, Kinase-Glo ATP depletion luminescence.
Chain of Calcium-dependent protein kinase 4 (Plasmodium falciparum (isolate 3D7)) (Q8IBS5 whole entry, looked up): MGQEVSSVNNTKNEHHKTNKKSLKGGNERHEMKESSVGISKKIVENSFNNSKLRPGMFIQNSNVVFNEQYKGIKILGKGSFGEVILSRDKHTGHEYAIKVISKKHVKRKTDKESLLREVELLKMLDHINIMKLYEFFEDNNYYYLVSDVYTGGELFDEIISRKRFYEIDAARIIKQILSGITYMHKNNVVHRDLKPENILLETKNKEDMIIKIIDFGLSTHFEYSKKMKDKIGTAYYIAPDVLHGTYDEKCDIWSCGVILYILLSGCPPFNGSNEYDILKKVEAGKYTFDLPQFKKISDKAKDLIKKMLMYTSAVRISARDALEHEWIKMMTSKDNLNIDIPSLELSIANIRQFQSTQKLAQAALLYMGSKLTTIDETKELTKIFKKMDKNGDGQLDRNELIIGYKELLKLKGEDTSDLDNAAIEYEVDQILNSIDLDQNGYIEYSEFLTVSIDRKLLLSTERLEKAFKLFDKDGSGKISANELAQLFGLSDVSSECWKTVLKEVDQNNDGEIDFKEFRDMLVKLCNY

Each structure is given as a SMILES string. For some of these results: Results with a measured potency or affinity are listed apart. Activity calls are given as the source filed them. Unless noted, how the calls were made is not given here.

Usually inhibition stands for the change of the read-out against control, counted positive when it falls.

With `CC(C)(CNCc1ccc(C(F)(F)F)cc1)c1nc(-c2ccc(Cl)c(O)c2)c(-c2ccnc(N)n2)[nH]1`, the growth inhibition in test [1] was 37% (inactive); in test [4], 101% (active). Also, the inhibition in test [2] was 32% (inactive); in test [3] it was -2% (inactive). Also, the outcome in test [5], in test [6] and in test [7] was inactive.
In the case of `Oc1cc(Nc2ccnc3cc(I)ccc23)c(F)cc1Cl`, the results for the growth inhibition in test [1] and in test [4] were 77% (active) and 92% (active), respectively. The inhibition in test [2] and in test [3] was -3% (inactive) throughout. For the same molecule, the result in test [5], in test [6] and in test [7] was inactive.
As to `COc1ccc(-c2cnn3ccc(Nc4cc(OC)c(OC)c(OC)c4)nc23)cc1OC`, the growth inhibition in test [1] is 100% (active); in test [4] it was 98% (active). In addition, the inhibition is 57% (active) in test [2] and -4% (inactive) in test [3]. For the same molecule, the outcome in test [5], in test [6] and in test [7] was inactive.
Turning to `COCCNCc1cccc(-c2ccc3c(Nc4cc(O)c(Cl)cc4F)ccnc3c2)c1`, the growth inhibition was 79% (active) in test [1] and 101% (active) in test [4]. Besides, the figures for the inhibition in test [2] and in test [3] were -3% (inactive) and 7% (inactive), respectively. For the same molecule, the result in test [5], in test [6] and in test [7] was inactive.
Consider `CC(C)(CN)c1nc(-c2ccc(Cl)c(O)c2)c(-c2ccncc2)[nH]1`, for which the growth inhibition in test [1] was 98% (active); in test [4], 97% (active). Moreover, the inhibition is 34% (inactive) in test [2] and 0% (inactive) in test [3]. The result in test [5], in test [6] and in test [7] was inactive.
As for `CN(C)CCN(C)Cc1ccc(-c2ccc3c(Nc4ccc(Oc5ccccc5)cc4)ccnc3c2)o1`, the growth inhibition in test [1] and in test [4] was 100% (active) throughout. Also, the figures for the inhibition in test [2] and in test [3] were 5% (inactive) and -4% (inactive), respectively. For the same molecule, the outcome in test [5], in test [6] and in test [7] was inactive.
As for `CN(C)CCNCc1ccc(-c2ccc3c(Nc4ccc(Cl)cc4F)ccnc3c2)o1`, the growth inhibition in test [1] is 100% (active); in test [4], 99% (active). For the same molecule, the inhibition in test [2] was 14% (inactive); in test [3], -4% (inactive). For the same molecule, the outcome in test [5], in test [6] and in test [7] was inactive.
As for `CC(C)(CNCc1ccc(Cl)c(Cl)c1)c1nc(-c2ccc(Cl)c(O)c2)c(-c2ccncc2)[nH]1`, the growth inhibition is 97% (active) in test [1] and 101% (active) in test [4]. The figures for the inhibition in test [2] and in test [3] were 43% (inactive) and -3% (inactive), respectively. Moreover, the result in test [5], in test [6] and in test [7] was inactive.
Turning to `c1ccc(Oc2ccc(Nc3ccnc(Nc4ccc(OCCN5CCCCC5)cc4)n3)cc2)cc1`, the results for the growth inhibition in test [1] and in test [4] were 66% (active) and 97% (active), respectively. The inhibition in test [2] is 23% (inactive); in test [3], -2% (inactive). Also, the result in test [5], in test [6] and in test [7] was inactive.
Take `CCCN1CCN(CCNC(=O)c2cccc(Nc3nccc(Nc4ccc(Oc5ccccc5)cc4)n3)c2)CC1`: the values for the growth inhibition in test [1] and in test [4] were 96% (active) and 99% (active), respectively. Besides, the inhibition in test [2] is 56% (active); in test [3], -7% (inactive). For the same molecule, the outcome in test [5], in test [6] and in test [7] was inactive.
For the molecule `CN(C)CCOc1ccc(-c2cc(-c3ccc(Cl)c(O)c3)c(-c3ccnc(N)n3)o2)cc1`, the growth inhibition was 95% (active) in test [1] and 100% (active) in test [4]. The inhibition was 43% (inactive) in test [2] and 2% (inactive) in test [3]. In addition, the outcome in test [5], in test [6] and in test [7] was inactive.
`CC(C)(CNC(=O)C1CCN(CCOCc2ccccc2)CC1)c1nc(-c2ccc(Cl)c(O)c2)c(-c2ccncc2)[nH]1`: the growth inhibition in test [1] was 18% (inactive); in test [4], 101% (active). Further, the inhibition in test [2] is 11% (inactive); in test [3], -14% (inactive). In addition, the outcome in test [5], in test [6] and in test [7] was inactive.
In the case of `COc1ccc(-c2cnc3ccc(NCCCO)nn23)cc1OC`, the growth inhibition in test [1] is 90% (active); in test [4] it was 98% (active). For the same molecule, the values for the inhibition in test [2] and in test [3] were 9% (inactive) and -1% (inactive), respectively. For the same molecule, the result in test [5], in test [6] and in test [7] was inactive.
With `COc1ccc(-c2cnc3[nH]cc(-c4ccncc4)c3c2)cc1OC`, the growth inhibition in test [1] was 97% (active); in test [4] it was 98% (active). Besides, the results for the inhibition in test [2] and in test [3] were 52% (active) and -2% (inactive), respectively. In addition, the result in test [5], in test [6] and in test [7] was inactive.
Consider `CNC(=O)c1ccccc1Nc1nc(Nc2ccc(C(=O)O)cc2)ncc1Cl`, for which the growth inhibition in test [1] and in test [4] was 92% (active) throughout. Also, the inhibition in test [2] was 60% (active); in test [3], -2% (inactive). The result in test [5], in test [6] and in test [7] was inactive.
In the case of `CN1CCN(Cc2cccc(Nc3nccc(Nc4ccc(Oc5ccccc5)cc4)n3)c2)CC1`, the growth inhibition in test [1] was 80% (active); in test [4], 97% (active). In addition, the inhibition in test [2] was 30% (inactive); in test [3], 2% (inactive). The outcome in test [5], in test [6] and in test [7] was inactive.
Regarding `O=C(NCCN1CCC(c2ccncc2)CC1)c1cccc(Nc2nccc(Nc3ccc(Oc4ccccc4)cc3)n2)c1`, the growth inhibition in test [1] is 91% (active); in test [4] it was 101% (active). Also, the inhibition is 60% (active) in test [2] and -3% (inactive) in test [3]. Moreover, the result in test [5], in test [6] and in test [7] was inactive.
With `Cc1ccc(Nc2nccc(Nc3ccc4c(c3)nc(Nc3cc(C(C)(C)C)on3)n4C)n2)cc1S(C)(=O)=O`, the growth inhibition in test [1] is 99% (active); in test [4], 100% (active). Moreover, the inhibition was 30% (inactive) in test [2] and -5% (inactive) in test [3]. For the same molecule, the result in test [5], in test [6] and in test [7] was inactive.
In the case of `CC(C)(NCc1ncc[nH]1)c1nc(-c2ccc(Cl)c(O)c2)c(-c2ccncc2)[nH]1`, the figures for the growth inhibition in test [1] and in test [4] were 97% (active) and 95% (active), respectively. In addition, the inhibition was 42% (inactive) in test [2] and 3% (inactive) in test [3]. In addition, the outcome in test [5], in test [6] and in test [7] was inactive.

For the origin of these results see PubChem BioAssay.
